# Only some compounds are listed: those with a hit (about 21% of all), similar ones and a draw of the others.
# Pf growth 48h: P. falciparum growth inhibition at 48 hours (one generation). P. falciparum luciferase growth in erythrocytes, 48 h. Potency, µM (doses to about 28.7 µM), without a hit: at the top dose activity change, negative = inhibition, hits mostly inhibitors. hit rate 5.9% among 310,000; further: potency means the concentration at half of the fitted maximal effect; on the % scale 0 is the no-effect control and ±100 the full control effect
#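 Erythrocytes infected with P. falciparum carrying an integrated firefly luciferase reporter (2% hematocrit, 0.1% parasitemia final) were exposed to compounds in RPMI 1640 with 0.5% Albumax at 37 C, 5% CO2. Growth inhibition was scored as reduced luminescence.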
# Pf growth 96h: P. falciparum growth inhibition at 96 hours | P. falciparum luciferase reporter growth, 96 h | Potency, µM (titrated, usually from 28.7 µM), without a hit: top-dose activity change, negative = inhibition, hits mostly inhibitors | hit rate 6.9% among 320,000; further: potency means the concentration at half of the fitted maximal effect; on the % scale 0 is the no-effect control and ±100 the full control effect
#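 Plates of compound plus infected erythrocytes (2% hematocrit, 0.05% parasitemia final) incubate 96 hours, 37 C, 5% CO2. Detection reagent added; reduced luminescence from the parasites' luciferase reporter flags inhibition.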
# HCMV inh: human cytomegalovirus inhibition | HFF cells, HCMV-luciferase reporter, 72 h; stronger effect = lower value | activity change, negative = inhibition, % at 57.5 µM | hit rate 4.5% among 410,000 | AID 1259415; in the data active means activity change below about -60%; inconclusive means no clear call, values can overlap the other calls; inactive means above about -39%; further: on the % scale 0 is the no-effect control and ±100 the full control effect
#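 Two-dose cell screen: HFF monolayers treated with compounds and infected with luciferase-expressing HCMV at 1 PFU/cell, 72 h at 37C, then lysed for luciferase measurement.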
# HCV inhibitor: blocks hepatitis C virus | Huh7.5.1 HCVcc-Cre infection, luciferase reporter, 44 h | Potency, µM (top dose mostly 41.8 µM), without a hit: top-dose activity change, negative = inhibition, most hits filed as inhibitors | hit rate 3.4% among 340,000 | AID 651820; further: potency means the concentration at half of the fitted maximal effect; on the % scale 0 is the no-effect control and ±100 the full control effect
#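 Reporter virus HCVcc-Cre (~0.5 moi) infects cells exposed to compound; seeding density 1,000 cells/well with 4 h settling beforehand. Luminescence, 15 sec read, taken 44 h post-infection following a 15 min RT substrate incubation.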
# Shiga toxin inh: inhibitors of Shiga toxin in Vero cells; Vero cells, Shiga toxin protein synthesis inhibition reporter; inhibition, % at 38.7 µM; hit rate 9.2% among 290,000; in the data active means inhibition mostly above about 28%, no sharp cut-off; inactive means mostly below about 43%; further: 0% is about no effect
# CHX counter: counter-screen for Shiga toxin inhibitors: cycloheximide protein synthesis inhibition | AID 2314 | hit rate 12% among 300,000 | cell reporter, cycloheximide protein synthesis inhibition counterscreen | max response, %; in the data active means max response mostly above about 13%, no sharp cut-off; inactive means mostly below about 14%; further: read at 38.3 µM for the half of the compounds with a filed dose; 0% is about no effect
# The depositor's hits bear a star; ? = inconclusive; . = no result given. Unless noted, the call rests on the fitted dose curve; in most records, active means well fitted inhibition curve with a large enough effect; inconclusive means small, poorly fitted or top-dose-only effect, or another doubt; inactive means no such curve, though single readings can be large or run the other way.
SMILES,Pf growth 48h,Pf growth 96h,HCMV inh,HCV inhibitor,Shiga toxin inh,CHX counter
O=C(Nc1ccc(Nc2ccncc2)cc1)c1ccc(Nc2ccnc3ccc([N+](=O)[O-])cc23)cc1[N+](=O)[O-],1.5µM*,0.52µM*,-23,-28%,-7,-2
CCn1cc2nc(SCc3cccc(C(F)(F)F)c3)n(Cc3ccc(C)cc3)c(=O)c2n1,.,.,-17,.,.,.
OCc1cn(-c2ccccc2)nc1-c1ccc2c(c1)OCCO2,195%,84%,81,11µM*,101*,45*
O=C(N/N=C/c1ccoc1)c1ccccc1O,-22%,93%,61,8%,32,29*
COc1ccccc1N1CCN(/N=C/c2ccc(Cl)c([N+](=O)[O-])c2)CC1,64%,336%,-10,-16%,43*,55*
CC(=O)OCCN1CCN(C(=O)CN2C(=O)NC(c3ccccc3)(c3ccccc3)C2=O)CC1,-10%,-16%,-12,16%,-10,-3
COc1cc(SC)ccc1C(=O)Nc1ccc2c(c1)OCCO2,118%,0%,37,?,64,34*
O=C(NCC(=O)N(c1cccc(F)c1)C(C(=O)NC1CCCC1)c1ccncc1)c1cccs1 (configuration not stated),1%,?,-39,9%,-6,-3
COc1ccc(N(CC(O)Cn2c(C)nc3ccccc32)S(=O)(=O)c2ccc(C)cc2)cc1 (configuration not stated),?,57%,-35,10%,-12,-5
Cc1ccc2[nH]c(CN3CCC(CO)(CC4CCCCO4)CC3)c(C)c2c1 (configuration not stated),9.3µM*,?,-70*,-15%,-2,-3
CCCNC(=O)C/C(C)=N/NC(=O)COc1ccc(C)cc1Br,-9%,-20%,-22,7%,10,9
C[C@H]1[C@@H](NC(=O)Nc2cc(Cl)cc(Cl)c2)CC[C@@]23CCCN2C(=O)CCC[C@@H]13,.,.,4,.,.,.
N#C/C(=C/c1cccs1)c1nc2ccccc2[nH]1,?,?,65,?,64*,65*
Oc1cccc(Nc2nc(-c3ccccc3)nc3ccccc23)c1,5%,39%,?,3.5µM*,-6,6
COc1ccc(N/C=C\C(=O)c2ccc(C)cc2)cc1OC,38%,?,-33,-22%,85*,46*
N#Cc1c(-c2ccc(F)cc2)nc2n(c1=O)CCS2,.,-18%,-17,22µM*,-14,-4
COc1ccc(C(=O)C2CCCN(S(=O)(=O)C(C)C)C2)c(C)c1 (configuration not stated),0%,32%,-23,5%,-10,-4
CCOC(=O)c1ccc(NC(=O)CC2C(=O)N(c3cccc(OC)c3)C(=O)N2Cc2cccnc2)cc1 (configuration not stated),.,.,-25,.,.,.
Cc1cccn2c(=O)cc(CSc3nnc(NC(=O)COc4ccccc4)s3)nc12,?,?,29,.,.,.
Cc1cnc(C(=O)OCC(=O)c2ccccc2)cn1,53%,14%,-25,1%,.,.
COc1cccc(CNC(=O)Cc2c(C)c3ccc(OC)c(C)c3oc2=O)c1,.,.,-6,.,.,.
Cc1ccc2nc3c(cc(C(=O)NCc4ccco4)c(=N)n3Cc3ccco3)c(=O)n2c1,1.7µM*,-1%,-61*,4.5µM*,-29,-3
COc1ccc2nc(C)cc(Nc3ccc(C)cc3)c2c1,?,9%,-23,?,11,-2
COc1ccc2cc([C@@H](C#N)C3CCCC3)ccc2c1,.,.,1,.,.,.
O=C(NNC(=O)c1cc(-c2ccncc2)nc2ccccc12)c1ccccc1O,?,?,-21,?,.,.
SMILES,Pf growth 48h,Pf growth 96h,HCMV inh,HCV inhibitor,Shiga toxin inh,CHX counter
CC1CCCCN1CCCNC(=O)c1[nH]c2ccccc2c1Sc1ccc(Cl)cc1 (configuration not stated),.,.,-27,.,.,.
Cc1ncsc1C(=O)Nc1cccc(C(F)(F)F)c1,9%,11%,-3,2%,-6,0
CCc1ccn2cc(-c3ccc4c(c3)OCO4)nc2c1,12%,130%,-78*,?,-24,5
CCN(CC)CCNC(=O)c1cc2c(=O)n(C)c3cc(Cl)ccc3c2s1,.,.,12,.,.,.
COc1ccc2c(COC(=O)c3cccc(S(=O)(=O)NCC(C)C)c3)cc(=O)oc2c1,9.3µM*,?,?,2%,37,20*
COc1ccc(OC)c(C(=O)c2c(N)c(-c3nc(-c4ccc(C)c(C)c4)cs3)c3ccccn23)c1,.,.,2,.,.,.
COc1ccc(-c2cc(C(=O)N3CCOCC3)no2)cc1OC,88%,1.3µM*,36,18%,129*,29*

# Compound activity from PubChem BioAssay.
